Drawing on PubChem BioAssay (EPA / NIEHS), this text covers outcome and AC50 for 22 molecules.

The nature of test [1]: ATG_XTT_Cytotoxicity: Cytotoxicity Assessment in the Attagene TRANS-FACTORIAL HepG2 Assay (AID 2283584). In a few lines:
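HepG2 human liver cells, transiently transfected with multiple GAL4-UAS reporter units, were dosed and read at 24 h by XTT as cell number. Loss of signal was fitted relative to DMSO negative control baseline.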

Test [2] is described as follows: TOX21_p53_BLA_p2_viability: Viability Assessment in the Tox21 HCT-116 p53 Agonism Beta-lactamase Assay, Phase 2 (AID 2283591).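 Note: compound exposure lasted 16 h at 37 °C; actives lower the ATP signal meaning cytotoxicity.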 Put shortly:
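Cytotoxicity readout: CellTiter-Glo ATP luminescence, 30 min at room temperature, after the beta-lactamase read. Cells were HCT116 exposed 16 h at 37C to compounds pin-transferred at 217-fold dilution from DMSO stocks.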

The target in test [3] is Cellular tumor antigen p53 (Homo sapiens) (UniProt P04637). Nature of the test: TOX21_p53_BLA_p2_ratio: Tox21 HCT-116 p53 Agonism Beta-lactamase Assay, Ratio, Phase 2 (AID 2283592). Put shortly: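 HCT116 cells carrying a p53-responsive beta-lactamase reporter were plated, incubated 5 h at 37C, then dosed with compounds in DMSO (217-fold dilution) for 16 h. CCF4-AM substrate was added for 2 h at room temperature; the 460/530 nm emission ratio gave gain-of-signal activity relative to DMSO.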
Cellular tumor antigen p53 (Homo sapiens), sequence (P04637 whole entry, looked up): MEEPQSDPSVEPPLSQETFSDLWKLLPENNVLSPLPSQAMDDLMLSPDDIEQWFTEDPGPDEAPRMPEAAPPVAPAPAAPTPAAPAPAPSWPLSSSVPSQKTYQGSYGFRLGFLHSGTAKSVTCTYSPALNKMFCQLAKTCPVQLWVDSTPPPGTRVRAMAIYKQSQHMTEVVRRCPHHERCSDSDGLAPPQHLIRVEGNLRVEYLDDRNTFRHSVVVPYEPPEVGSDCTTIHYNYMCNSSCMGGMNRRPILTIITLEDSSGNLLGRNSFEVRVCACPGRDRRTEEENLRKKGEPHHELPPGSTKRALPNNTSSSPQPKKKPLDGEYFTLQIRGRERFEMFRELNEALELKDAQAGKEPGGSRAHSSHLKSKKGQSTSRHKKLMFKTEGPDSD

The target is the same in test [4]. Nature of the test: TOX21_p53_BLA_p3_ratio: Tox21 HCT-116 p53 Agonism Beta-lactamase Assay, Ratio, Phase 3 (AID 2283596). Put shortly:
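HCT116 p53-bla cells (4000/well) given compound in DMSO (217-fold dilution) after 5 h, incubated 16 h at 37C. CCF4-AM substrate 2 h at room temperature; 460/530 nm emission ratio, gain fitted against DMSO.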

A short description of test [5]: TOX21_p53_BLA_p4_viability: Viability Assessment in the Tox21 HCT-116 p53 Agonism Beta-lactamase Assay, Phase 4 (AID 2283597).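 Note: hits lower the luminescence signal meaning cytotoxicity.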 Put shortly:
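HCT116 p53-bla cells (4000/well) rested 5 h at 37C, then received compounds in DMSO (217-fold dilution) for 16 h at 37C, 5% CO2. CellTiter-Glo was added after the CCF4-AM read, and luminescence was read after 30 min at room temperature.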

Test [6] has as its target Cellular tumor antigen p53 (Homo sapiens) (UniProt P04637). In words: TOX21_p53_BLA_p5_ratio: Tox21 HCT-116 p53 Agonism Beta-lactamase Assay, Ratio, Phase 5 (AID 2283599). Put shortly: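 Beta-lactamase reporter ratio (blue 460 nm over green 530 nm, 405 nm excitation) after 2 h CCF4-AM loading, in HCT-116 cells exposed 16 h at 37 C to compounds pinned at 217-fold dilution. Increases relative to DMSO baseline scored.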

Test [7] in a line: TOX21_p53_BLA_p5_viability: Viability Assessment in the Tox21 HCT-116 p53 Agonism Beta-lactamase Assay, Phase 5 (AID 2283600). In a few lines: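 Cells were plated at 4000/well, rested 5 h at 37C, then given compounds in DMSO (217-fold dilution) for 16 h at 37C, 5% CO2. Following the CCF4-AM beta-lactamase read, CellTiter-Glo was added and luminescence was read after 30 min at room temperature.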

Test [8] has as its target Cellular tumor antigen p53 (Homo sapiens) (UniProt P04637). Nature of the test: TOX21_p53_BLA_p4_ratio: Tox21 HCT-116 p53 Agonism Beta-lactamase Assay, Ratio, Phase 4 (AID 2283601). In a few lines:
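Signal is the blue/green (460nm/530nm) ratio of cleaved versus uncleaved CCF4-AM substrate, read after 2 h substrate loading. Cells were HCT116 carrying the p53-responsive beta-lactamase reporter, dosed 16 h at 37C, 5% CO2; CellTiter-Glo measured in parallel.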

Test [9] can be described thus: TOX21_p53_BLA_p3_viability: Viability Assessment in the Tox21 HCT-116 p53 Agonism Beta-lactamase Assay, Phase 3 (AID 2283593).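 Note: cells exposed to compound for 16 h before reading.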 Put shortly: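 Cellular ATP was quantified by CellTiter-Glo luminescence, read after 30 min at room temperature. Beforehand, HCT116 cells (4000/well) received compound 5 h post-seeding, 217-fold diluted from DMSO, then incubated 16 h at 37C.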

Each structure is given as a SMILES string. Records with an inconclusive call do not appear. A structure can be active in one record and inactive in another. Active and inactive are the calls of the source. Rule for the calls: active = hit-call score of the fitted dose curve at least 0.9, where 1 is the maximum; inconclusive = response in the unintended direction; inactive = score below 0.9.

Turning to `CCCCCCCCSC(=O)Oc1cc(Cl)nnc1-c1ccccc1`, the molecule was called inactive in test [1], in [2], in test [3], in test [4], in [5] and in test [6]. The molecule was classed as inactive in test [7].

In the case of `CC(C)CCCCCCOC(=O)c1ccccc1C(=O)OCCCCCCC(C)C`, the outcome in [1], in test [2], in test [3] and in test [5] was inactive.

Turning to `Cc1ccccc1C(=O)Nc1cccc(OC(C)C)c1`, the molecule was called inactive in [1], in test [2], in test [3], in [5], in test [6] and in test [7]. For the same molecule, in [8], the result was inactive.

In the case of `Clc1nc(Cl)nc(Cl)n1`, the molecule was classed as inactive in test [1], in test [2], in test [3], in test [4], in test [5] and in test [6]. The molecule was classed as inactive in [7] and in test [8].

In the case of `O=[N+]([O-])c1c(Cl)c(Cl)cc(Cl)c1Cl`, the result in test [1], in test [2], in test [3], in test [4], in [5] and in test [6] was inactive. Besides, the molecule was called inactive in [7] and in [8].

On to `N#Cc1ccccn1`, for which the molecule was classed as inactive in test [1], in [2], in [3], in test [4], in test [5] and in [6]. Further, the call in [7] and in test [8] was inactive.

Consider `BrCCBr`, for which the result in test [1], in test [2], in test [3], in [4] and in test [8] was inactive.

Turning to `C(=NC1CCCCC1)=NC1CCCCC1`, the molecule was called inactive in [1], in test [2], in test [3], in test [4], in test [6] and in [8]. The AC50 in test [4] was 16.2 µM (active).

In the case of `Cc1cc(=O)[nH]o1`, the outcome in [1], in test [2], in test [3], in test [6] and in test [7] was inactive.

Turning to `CNC`, the call in test [1], in test [2], in test [3], in test [4], in test [5] and in [6] was inactive. Also, the result in test [7] and in test [8] was inactive.

In the case of `COc1ccc(C=O)cc1`, the molecule was called inactive in test [1], in [2], in test [3], in [4], in [5] and in [6]. Further, in test [8], the result was inactive.

As to `CC(C)OC(=O)Nc1ccccc1`, the molecule was classed as inactive in test [1], in [2], in test [3], in test [9], in test [4] and in [6]. Further, the outcome in test [8] was inactive.

For `Oc1ccc(-c2ccccc2)cc1`, the result in [1], in [2], in [3], in test [9], in test [4] and in [5] was inactive. Also, the result in [6] and in test [8] was inactive.

With `ClC1=C(Cl)[C@]2(Cl)[C@H]3[C@H]([C@H]4C=C[C@H]3C4)[C@@]1(Cl)C2(Cl)Cl`, the molecule was called inactive in test [1], in test [2], in [3], in [9], in test [5] and in [6]. Moreover, the call in [7] and in [8] was inactive.

`CC(C#N)CCC#N` (configuration not stated): the result in [1], in test [2], in test [9], in test [4], in [5] and in [6] was inactive. In addition, the call in test [7] and in test [8] was inactive.

Consider `COc1cc2c(cc1OC)[C@@]13CCN4CC5=CCO[C@H]6CC(=O)N2[C@H]1[C@H]6[C@H]5C[C@H]43`, for which the molecule was classed as inactive in test [1], in [2], in test [3], in test [4], in test [5] and in [6]. Besides, the molecule was classed as inactive in test [7] and in test [8].

Regarding `Clc1ccc(C2(Cn3cncn3)CC(Br)CO2)c(Cl)c1` (configuration not stated), the molecule was called inactive in test [1], in [2], in test [4], in [5], in test [6] and in test [8]. For the same molecule, the AC50 in test [3] is 69.2 µM (active).

Consider `CC(=O)OC(c1ccccc1)C(Cl)(Cl)Cl` (configuration not stated), for which the outcome in [1], in test [2], in test [3], in test [4], in [5] and in [6] was inactive. For the same molecule, the result in [8] was inactive.

In the case of `COc1ccccc1OC`, the outcome in test [1], in test [3], in [9], in test [4], in test [5] and in test [6] was inactive. Also, the result in [8] was inactive.

Take `COP(=S)(OC)Oc1cc(Cl)c(Cl)cc1Cl`: the molecule was classed as inactive in [2], in test [3], in [9], in test [4], in [5] and in test [6]. The outcome in [8] was inactive.

Take `COP(=O)(OC)O/C(=C\Cl)c1cc(Cl)c(Cl)cc1Cl`: the molecule was called inactive in test [1], in [3], in test [4], in test [5], in test [6] and in test [8].

In the case of `CCOC(=O)CP(=O)(OCC)OCC`, the call in [1], in [3], in [9], in test [4] and in test [8] was inactive.
